Reference: the supplement of paper PMC6555819

Columns and labels:
Assay in all cases: PBM binding z-score (relative to random genomic background probes); higher = stronger binding; sequences stand for … in GC…GCGATTGACAGCGTAGAATGAAGG
[1] = tested on: FXR:RXRa (NR concentration 270 nM, RXRa partner concentration 90 nM)
Procedure, shortened: (§1)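 For binding z-scores, the reference was random background probes on custom Agilent 4×180K protein-binding microarrays. These arrays were incubated 1 h with ligand-free nuclear receptor dimers in PBS pH 7.4, 2% milk, 0.02% Triton X-100, 1 mM DTT, 0.2 mg/mL BSA and 0.4 mg/ml salmon testes DNA. Fluorescence was scanned after antibody detection of each partner (one per run) and regression-normalized.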

[2] = tested on: LXRa:RXRa (NR concentration 270 nM, RXRa partner concentration 90 nM)
Procedure, shortened: as §1

[3] = tested on: LXRa homodimer (NR concentration 270 nM)
Procedure, shortened: as §1

[4] = tested on: LXRb:RXRa (NR concentration 270 nM, RXRa partner concentration 90 nM)
Procedure, shortened: as §1

[5] = tested on: LXRb homodimer (NR concentration 270 nM)
Procedure, shortened: as §1

[6] = tested on: PPARa:RXRa (NR concentration 270 nM, RXRa partner concentration 90 nM)
Procedure, shortened: as §1

[7] = tested on: PPARg:RXRa (NR concentration 180 nM, RXRa partner concentration 90 nM)
Procedure, shortened: as §1

[8] = tested on: PPARg:RXRa 270nM:90nM, anti-RXR (NR concentration 270 nM, RXRa partner concentration 90 nM)
Procedure, shortened: as §1

[9] = tested on: PPARg:RXRa 30nM:10nM, anti-RXR (NR concentration 30 nM, RXRa partner concentration 10 nM)
Procedure, shortened: as §1

[10] = tested on: PPARg:RXRa 90nM:30nM, anti-RXR (NR concentration 90 nM, RXRa partner concentration 30 nM)
Procedure, shortened: as §1

Sequence	PBM binding z-score [1]	PBM binding z-score [2]	PBM binding z-score [3]	PBM binding z-score [4]	PBM binding z-score [5]	PBM binding z-score [6]	PBM binding z-score [7]	PBM binding z-score [8]	PBM binding z-score [9]	PBM binding z-score [10]
TCTCGGAGGACACGAAAGGTCAGAACTCGACATC	2.77	3.63	3.3	3.19	0.189	3.29	1.1	2.1	2.51	2.07
CCTACTGGGCCACGAAAGGTCCTTGATTCAGTGA	-0.183	-0.157	-0.498	-0.372	-0.947	1.21	1.24	1.23	-0.391	0.635
GATACAGGGGCAAGGCCAGAGTACGCGTATTGAT	-0.0183	-0.167	-0.13	0.382	-0.692	0.546	0.875	0.31	0.0579	0.23
CGAACTAGGTCAAAGGACAATGAAAGGCGACGTA	3.98	2.65	0.155	1.92	-0.0883	5.61	10.3	8.49	8.29	9.41
GATACACGGTCAAGGCCAGAGTACGCGTATTGAT	0.0472	0.275	-0.18	-0.406	-0.667	-0.0579	0.695	-0.00524	-0.0944	-0.0776
GCTAGTAGGTCAGTAAAAGGTCACACACCGGTCG	4.98	5.45	5.31	5.01	1.21	5.55	7.3	6.72	4.43	6.42
CATACAGGGTCCGCTAGGCCAGAGTAGGGACGGC	-0.192	-0.435	-0.418	-0.869	-0.218	-1.11	0.155	-0.418	-0.876	-0.844
CGAACTAGGTCAAAGCACAGTGAAAGGCGACGTA	3.1	2.6	-0.247	1.56	-0.247	5.18	8.01	6.88	5.18	7.17
CGGACTAGGTCACCAGGACAGTGAAGAGGTTGGA	3.78	2.23	-0.177	1.34	-0.742	4.41	8.1	6.5	4.18	5.97
CGAACTAGGTCAGAACAGGACAGTTAAGGATGAT	1.32	0.929	-0.00999	0.73	-0.36	3.07	5.13	4.49	2.04	3.46
ATATGTAGTTTAGGGTCATTCAGAAAGTAGGGAA	5.21	4.46	1.76	4.87	2.03	5.14	3.26	3.61	1.72	2.87
CCAGAAAGGTGAAAGGTAACTCAGTCTGGTACGC	2.31	2.14	-0.21	2.12	-0.446	5.13	6.55	6.26	4.77	6.27
CGTCGGAGGACAGAAGGTCAGAGCTGTCCGCTTT	1.32	1.68	0.0253	1.19	-1.11	1.85	-0.101	1.07	-0.708	0.0661
GCTCGGAGGACAAGGTCAGGGCTTTGTCCGTAGA	2.38	2.11	-0.64	1.71	-0.689	2.95	1.07	1.94	-0.338	0.806
AATACAGGGTCGCTAGGCCAGAGTAGGTACGAAT	0.424	0.524	-0.204	0.525	-0.053	1.37	1.05	0.765	0.105	0.482
GGAACGGGGGCAAGTTGATAGCAGAGTTTGATGG	3.27	2.87	0.913	4.45	7.1	4.02	3.2	4.52	2.09	3.58
AGTCAAATTTCATCTAGGTAACGTAAGATATGCT	-0.224	-0.221	0.168	0.0477	0.362	0.347	1.02	0.0693	0.291	0.178
ATATGTAGGTTAGGGTCGTTCAGAAAGTAGGGAA	2.59	2.54	0.724	3.09	1.65	4.31	5.88	4.99	2.44	4.12
ATCGAAACGTCGACGAGGTGAGTATACACCGTTT	-0.264	-0.5	-0.605	-0.525	-0.00441	-0.269	0.855	-0.111	-0.111	-0.157
CCTGCTAGGTCAATGGTCAGCTCAAGCAGCTCGC	3.28	2.16	-0.232	1.42	0.134	3.19	4.54	5.03	2.8	5.14
CGAACTAAGTCATCCAGGACAGTGAATACATTGA	0.0178	-0.0444	0.135	-0.252	-0.311	0.0393	0.532	0.277	0.283	0.237
TAGCCTAGGTCATGCGGGCCAGCATAGTGTCGGC	3.77	3	0.115	1.37	-0.19	3.4	2.11	2.55	0.274	1.49
CCAACTAGGTCATTGACAGGACAGTGAATAGTAA	4.34	3.06	0.961	2.18	0.671	3.92	5.95	5.66	2.77	5.03
CGAACTAGGTCACCTGGACAGTGAAGAGGTTGGA	3.92	2.38	0.0453	1.79	-0.443	5	8.13	6.5	4.2	5.86
CGAACTATGTCAAAGGACAGTGAAAGGCGACGTA	0.0509	0.00479	-0.268	-0.115	-0.346	2.68	5.1	5.42	4.42	5.74
